Reference: ChEMBL document CHEMBL3433997, “St. Jude Leishmania screening dataset” (2016)

These molecules were tested against Glucose transporter (Leishmania mexicana) (UniProt O61059) (assay: ST_JUDE_LEISH: Cytotoxicity at 2uM final concentration against transgenic Leishmania Mexicana promastigotes LmGT2 that are glucose transport deficient and complemented with the L. Mexicana glucose transporter 2. Activity is measured by DNA content using SYBR green in vitro).
Type: functional

Row | Compound | inhibition
1 | CCN1CCN(C(=O)NC(C(=O)N2CCCC(COc3ccc(Cc4ccccc4)cc3)C2)c2cccs2)C(=O)C1=O (centres undefined) | 4.28%
2 | O=C(NC(CCCN1CCC2(CC1)OCc1ccccc12)c1ccc(Cl)c(Cl)c1)c1cc(C(F)(F)F)cc(C(F)(F)F)c1 (centres undefined) | -2.79%
3 | NS(=O)(=O)c1ccc(CNC(=O)c2cnc3c(O)cccc3c2Nc2cccc(NC(=O)c3ccc(Cl)c(Cl)c3)c2)cc1 | 5.34%
4 | CC(C)C(C(=O)Nc1ccc2c(c1)OCO2)c1ccc(Cl)cc1 (centres undefined) | 1.99%
5 | O=C(O)C1Cc2c([nH]c3ccccc23)C(c2ccc(Cl)cc2Cl)N1 (centres undefined) | 4.37%
6 | O=C(Nc1cccc(CN2CCCN(CC3CC3)CC2)c1)c1ccc(Cl)c(Cl)c1 | 12.6%
7 | COc1cccc(C(=O)N2CCN(Cc3cccc(NC(=O)c4cccs4)c3)CC2)c1 | 5.14%
8 | O=C(NCc1cccs1)[C@H](Cc1ccccc1)Nc1ccnc(NCC2CCCCC2)n1 | 10.6%
9 | O=C(Nc1ccc(I)cc1)N1CCc2sccc2C1CN1CCCCC1 (centres undefined) | 10.5%
10 | COc1ccc(N2C(=O)C3C(C2=O)C2(C)c4ccccc4C3(C)c3ccccc32)c([N+](=O)[O-])c1 (centres undefined) | 9.94%
11 | COc1ccc(-c2ccc(NC(=O)c3ccc(C#N)cc3)cc2)cc1CN1CCC(O)CC1 | -0.53%
12 | COCn1ncc2cc(-c3cccc(NC(=O)c4csc(NC(C)=O)n4)c3)ccc21 | 2.05%
13 | c1cc(C2=NC3CCCCC3N2)ccc1OCCCOc1ccc(C2=NC3CCCCC3N2)cc1 (centres undefined) | 1.12%
14 | O=C(Cn1c(SCc2cccc(F)c2F)cc(=O)c2ccccc21)N(CCc1c[nH]cn1)Cc1ccc(-c2ccc(C(F)(F)F)cc2)cc1 | 2.52%
15 | CC(C)(C)c1cc(C(=O)N2CCN(c3cnccn3)CC2)n(Cc2ccccc2)n1 | 4.9%
16 | Cc1ccccc1/N=C1\NC(=S)N(c2cccc(C(F)(F)F)c2)C12CCC(C(C)(C)C)CC2 (centres undefined) | 2.58%
17 | O=C(NCCCCN1CCC(c2ccc3c(c2OCC(O)c2ccc(Cl)cc2)CCCC3)CC1)c1ccc(-c2ccc(C(F)(F)F)cc2)cc1 (centres undefined) | 0.85%
18 | COc1cc(Cc2cnc3nc(N)nc(N)c3c2C)cc(OC)c1OC | 1.69%
19 | CC(C)Nc1cc(C(=O)N[C@@H](Cc2ccccc2)[C@H](O)CNC(C)(C)c2cccc(C(F)(F)F)c2)cc(N2CCCCS2(=O)=O)c1 | 0.9%
20 | Nc1nc(Cc2ccc(Cl)cc2)nc(Cc2ccc(Cl)cc2)n1 | 5.85%

Row | Compound | inhibition
21 | CN(C)CC(=O)Nc1ccc(-c2ccc3ccnc(N)c3c2)cc1 | 5.49%
22 | COc1ccc2c(c1)CC(NCc1ccc(-c3ccc4nc[nH]c4c3)cc1)C2 (centres undefined) | 1.31%
23 | Cc1cc(O)c2c3c1C(=O)C=C1C3c3c(c(O)cc(O)c3C(=O)C1(C)C)C2=O (centres undefined) | -3.43%
24 | O=C(c1cncc(-c2ccccc2)c1)N(Cc1cncn1Cc1ccccc1F)CC1CC1 | -0.58%
25 | CC(=O)Nc1nc(C(=O)Nc2ccc(-c3cccc(-c4nc5ccccc5[nH]4)c3)cc2)cs1 | 0.42%
26 | CC(=O)c1ccc2c(c1)CCN(CCC1CCC(NC(=O)c3cc4ccccc4[nH]3)CC1)CC2 (centres undefined) | 3.71%
27 | O=S(=O)(c1c(Cl)cc(Cl)cc1Cl)N1CCCCC(c2ccc(C(F)(F)F)cc2)=N1 | 6.28%
28 | Cn1nc(-c2cccc(CNCc3ccccc3)c2)c2cnc(NC3CCCC3)nc21 | -1.01%
29 | O=S(=O)(c1ccc(OCc2ccc(Cl)cc2)cc1)c1cc2c(cc1OCc1ccccc1)CCN(CC1CC1)CC2 | -3.24%
30 | CCCN(CCC)C(=O)c1cc(C(=O)N[C@@H](Cc2ccccc2)[C@H](O)CNC(C)(C)c2cccc(C(F)(F)F)c2)cc(N2CCCCS2(=O)=O)c1 | -1.54%
31 | c1ccc(CCNc2ccnc(Nc3ccc4[nH]nnc4c3)n2)cc1 | 10.8%
32 | CC(=O)Nc1ccc(CN(Cc2ccc(OC(C)(C)C)cc2)Cc2ccc3c(c2)OCCO3)cc1 | 6.45%
33 | COC[C@H]1CCCN1Cc1ccc(-c2ccc(-c3nc4ccccc4[nH]3)s2)cc1 | 1.25%
34 | CCc1cc(NCc2ccncc2)nc(Nc2ccc(F)cc2)n1 | 4.12%
35 | N#Cc1c(N2CCCCCC2)nc(N)c2c(N)nc3c(c12)CC(=O)N3c1ccc(F)cc1 | 2.89%
36 | O=C(/C=C/c1cccc(Cl)c1)N1CCC(C(O)CN2CCC3(CC2)CN(C(=O)/C=C/c2cccc(Cl)c2)c2ccccc23)CC1 (centres undefined) | 0.82%
37 | OC1(c2ccccc2)CCN(Cc2cccc(-c3c[nH]c4nc(NC5CCCC5)ncc34)c2)C1 (centres undefined) | 4.81%
38 | COc1ccc(C)c(Nc2ccnc(Nc3cccc(-c4nc5ccccc5[nH]4)c3)n2)c1 | 2.68%
39 | O=C(Nc1ccc(Cl)cc1)Nc1cccc(-c2ccc(-c3nc4cc(F)ccc4[nH]3)cc2)c1 | 4.76%
